Experimental data from PubChem BioAssay (NCATS).
Records with an inconclusive call do not appear. Activity calls are given as the source filed them. Calls follow the shape of the dose curve; as a rule, active = well fitted inhibition curve with a large enough effect; inconclusive = small, poorly fitted or top-dose-only effect; inactive = no such curve, though single readings can be large or run the other way.

test system: Zika virus NS2B-NS3 protease (linked construct); experiment: Primary screen NINDS Rhodamine qHTS for Zika virus inhibitors (AID 1347160); settings: purified NS2B-NS3 protease, Rhodamine110 substrate fluorescence; series mostly up to 57.1 µM; activity change, negative = inhibition: at the top concentration; also: nearly all actives have a fitted effect of over 55% in size
Outline: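 Percent inhibition, normalized to uninhibited and enzyme-free controls, is fitted to a 4-parameter Hill equation. Fluorescence change comes from a 15-min cleavage of 1.5 microM bis-peptide Rhodamine110 substrate by 25 nM linked NS2B-NS3 at room temperature.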
% is scaled to controls: 0 for no effect and ±100 for the full control effect.

Structure (SMILES) | activity change, negative = inhibition | outcome
CC(C)(C#N)c1ccc(N2C(=O)OCc3cnc4ccc(-c5cnc6ccccc6c5)cc4c32)cc1 | 6.42% (inactive) | 
C/C=C/c1ccc2oc(-c3ccc(O)c(OC)c3)c(C)c2c1 | -18.8% (inactive) | 
O=C(O)c1cc(-c2c(-c3ccccc3)nn3ccccc23)n[nH]c1=O |  | inactive
COc1cc([C@H]2c3cc(O)c(OC)cc3C[C@@H](CO[C@@H]3O[C@H](CO)[C@@H](O)[C@H](O)[C@H]3O)[C@@H]2CO)ccc1O | -12.8% [at 33.1 µM] (inactive) | 
COc1ccc(C[C@H](N)C(=O)N[C@@H]2[C@H](O)[C@H](n3cnc4c(N(C)C)ncnc43)O[C@@H]2CO)cc1 | 75.6% (inactive) | 
Cc1cccc(/C=N/Nc2cc(N3CCOCC3)n3nc(-c4ccncc4)cc3n2)c1 | -2.84% (inactive) | 
CC(C)(O)c1ccc2c(c1)C(O)C[C@H]1[C@](C)(C(=O)O)CCC[C@]21C (some centres undefined) | -21.5% [at 33.1 µM] (inactive) | 
COc1ccc(/C=C/C(=O)O[C@H]2[C@H](O[C@H]3[C@@H]4C=CO[C@@H](O[C@@H]5O[C@H](CO)[C@@H](O)[C@H](O)[C@H]5O)[C@@H]4[C@@]4(CO)O[C@@H]34)O[C@@H](C)[C@H](O)[C@H]2OC(C)=O)cc1 | 24.7% [at 15.1 µM] (inactive) | 
COC(=O)C1=CO[C@@H](O[C@@H]2O[C@H](CO[C@@H]3O[C@H](COC(=O)/C=C/c4cc(OC)c(O)c(OC)c4)[C@@H](O)[C@H](O)[C@H]3O)[C@@H](O)[C@H](O)[C@H]2O)[C@@H]2C(CO)=CC[C@H]12 | -2.01% [at 15.1 µM] (inactive) | 
O=C(/C=C\n1cnc(-c2cc(C(F)(F)F)cc(C(F)(F)F)c2)n1)N1CC(F)(F)C1 | 7.45% (inactive) | 
O=C(O)C1CN(Cc2ccc(-c3nc4cc(Cc5ccccc5F)ccc4s3)c(F)c2)C1 | -8.39% [at 10.7 µM] (inactive) | 
COc1cc(C(=O)OC[C@H]2O[C@@H](Oc3ccccc3/C=C/C(=O)O)[C@H](O)[C@@H](O)[C@@H]2O)cc(OC)c1OC | -11.9% [at 33.1 µM] (inactive) | 
C[C@H](NC(=O)CCc1nc2ccccc2c(=O)[nH]1)c1ccccc1 |  | inactive
COc1cc2ncnc(Nc3cccc(Cl)c3F)c2cc1OC(=O)N1CCN(C)C[C@H]1C | 23.7% (inactive) | 
C=C(C(=O)O)C1CCC2(C)CCCC(C)(O)C2C1 (centres undefined) | 3.28% (inactive) | 
CC1(C)CC[C@]2(C(=O)O[C@@H]3O[C@H](CO)[C@@H](O)[C@H](O)[C@H]3O)CC[C@]3(C)C(=CCC4[C@@]5(C)CC[C@H](O[C@@H]6O[C@H](C(=O)O)[C@@H](O)[C@H](O)[C@H]6O)C(C)(C)C5CC[C@]43C)C2C1 (some centres undefined) | -16.1% [at 15.1 µM] (inactive) | 
CC1=CC(=O)[C@]2(O[C@@H]3O[C@@H](C)[C@H](O)[C@@H](O)[C@H]3OC(=O)/C=C/c3ccccc3)C=CO[C@@H](O[C@@H]3O[C@H](CO)[C@@H](O)[C@H](O)[C@H]3O)[C@H]12 | -26.5% [at 15.1 µM] (inactive) | 
C[C@@H]1O[C@@H](O[C@H]2[C@H](O[C@H]3[C@H](O)[C@@H](C(=O)O)O[C@@H](O[C@H]4CC[C@@]5(C)C(CC[C@]6(C)C5CC[C@]57OC[C@@]8(CCC(C)(C)CC85)[C@H](O)C[C@]76C)C4(C)C)[C@@H]3O[C@@H]3O[C@H](CO)[C@@H](O[C@@H]4OC[C@@H](O)[C@H](O)[C@H]4O)[C@H](O)[C@H]3O)O[C@H](CO)[C@H](O)[C@@H]2O)[C@H](O)[C@H](O)[C@H]1O (some centres undefined) | -19.8% [at 10.7 µM] (inactive) | 
O=S(=O)(Nc1ccccn1)c1ccc(N=Cc2c(O)[nH]c3ccc4ncsc4c23)cc1 | 12% [at 10.7 µM] (inactive) | 
CC[C@]1(O)CC2CN(CCc3c([nH]c4ccccc34)[C@@](C(=O)OC)(c3cc4c(cc3OC)N(C=O)[C@H]3[C@@](O)(C(=O)OC)[C@H](OC(C)=O)[C@]5(CC)C=CCN6CC[C@]43[C@@H]65)C2)C1 (some centres undefined) | 71.8% [at 33.1 µM] (inactive) | 

Structure (SMILES) | activity change, negative = inhibition | outcome
Nc1nc2c(c(=O)[nH]1)C[C@@H](CCc1ccc(C(=O)N[C@@H](CCC(=O)O)C(=O)O)cc1)CN2 | 30% (inactive) | 
Nc1nc(Nc2ccc(S(N)(=O)=O)cc2)n(C(=S)Nc2c(F)cccc2F)n1 | 33.8% (inactive) | 
CC12CCC(=O)C=C1C(O)CC1C2C(O)CC2(C)C1CC[C@]2(O)C(=O)CO (some centres undefined) | 17.1% [at 15.1 µM] (inactive) | 
CC1C(OC(=O)c2ccccc2)C(O)C2C(C(=O)O)=COC(OC3OC(CO)C(O)C(O)C3O)C12 (centres undefined) |  | inactive [at 33.1 µM]
CC1(C)CCCC2(C)C1CC(=O)C13CC(CCC12)C(O)(CO)C3 (centres undefined) | -18.5% [at 33.1 µM] (inactive) | 
C/C(=C/CO)CC[C@@H]1[C@@](C)(O)CCC2C(C)(C)CCC[C@]21C (some centres undefined) | -14.7% [at 33.1 µM] (inactive) | 
CC1=CCC2C(C)(C)CCC[C@]2(C)[C@@]12CC[C@](C)(CC(=O)O)O2 (some centres undefined) | -3.57% [at 33.1 µM] (inactive) | 
O=C(Nc1ccn[nH]1)c1c(F)cccc1F |  | inactive
CC(=O)SCC(=O)c1ccc(NS(=O)(=O)c2ccc(OCCCN(C)C)cc2)nc1 | -12.1% (inactive) | 
CC1=CC(=O)C2(OC3OC(C)C(O)C(OC(=O)/C=C/c4ccccc4)C3O)C=COC(OC3OC(CO)C(O)C(O)C3O)C12 (centres undefined) | -15.7% [at 15.1 µM] (inactive) | 
Cc1ccc(S(=O)(=O)Nc2ccccc2N2CCCCC2)s1 | 1.04% (inactive) | 
C=C1CCC2C(C)(C)CCC[C@]2(C)[C@H]1C/C=C(\CO)C(=O)C(=O)O (some centres undefined) | -8.84% [at 33.1 µM] (inactive) | 
N[C@@]1(C(=O)O)CC[C@H]2[C@H](C(=O)O)[C@H]21 |  | inactive
CC1OC(O[C@H]2CC[C@@]3(C)C(CC[C@]4(C)C3CC=C3C5CC(C)(C)CC[C@]5(C(=O)OC5OC(CO)C(OC6OC(COC7OCC(O)C(O)C7O)C(O)C(O)C6O)C(O)C5O)CC[C@]34C)C2(C)C)C(O)C(O)C1OC1OCC(OC2OCC(O)C(O)C2O)C(O)C1O (some centres undefined) | -22.7% [at 10.7 µM] (inactive) | 
C=CC1(C)C=C2C(=O)OC(=O)C3=C(CCCC3(C)C)C2(O)CC1 (centres undefined) |  | inactive [at 33.1 µM]
CC(C)=CCC/C(C)=C/CO[C@@H]1O[C@H](CO)[C@@H](OC(=O)/C=C/c2ccc(O)cc2)[C@H](O[C@@H]2O[C@@H](C)[C@H](O)[C@@H](O)[C@H]2O)[C@H]1O | -5.05% [at 15.1 µM] (inactive) | 
CC1CC2OC3(OC2C(C)(C)O)C1C1(C)CCC24CC25CCC(O[C@@H]2OC[C@@H](O)[C@H](O)[C@H]2O)C(C)(C)C5CC=C4C1(C)C3O (some centres undefined) | -5.56% [at 15.1 µM] (inactive) | 
N#C[C@@H]1C[C@H](F)CN1C(=O)CNC1[C@H]2CN(C(=O)c3ccc(F)cc3)C[C@@H]12 (some centres undefined) | 5.11% (inactive) | 
C[C@@H]1CC[C@]2(C(=O)O)CC[C@]3(C)C(=CCC4[C@@]5(C)C[C@@H](O)[C@H](O)[C@@](C)(CO)C5CC[C@]43C)C2[C@]1(C)O (some centres undefined) | -17.5% [at 33.1 µM] (inactive) | 
